# In all, about 69,000 compounds went through this assay and about 1,000 (1.4%) showed an effect of 50% or more. What follows is part of a selection rich in strong results, with near analogues and random picks from the rest.
# Tested on: Leishmania donovani
# Assay: Leishmania intramacrophage assay
# Type: functional, organism-based
# Set-up: scale not given: in the data most compounds retested in dose-response had high values
smiles,measurement,setting,value
Cc1nc(C)n(CC2CCCN(Cc3ccc(C(N)=O)cc3)C2)n1 (configuration not stated),Percent Effect,"30 µM, 30.03 µM",-3.523%
Cc1ccc(F)c2c1N(C(=O)c1cn(CC(=O)N(C)C)nn1)CCC2,Percent Effect,"30.3 µM, […]",-28.86%
CCCSCC(=O)NS(=O)(=O)c1ccc2c(c1)OCCO2,Percent Effect,"30 µM, 30.03 µM",12.46%
O=C(O)C(F)(F)F.O=C(O)C(F)(F)F.c1c(CN2CCCC2)nc2n1CCN(C1CCOCC1)C2,Percent Effect,"30.3 µM, […]",25.13%
CC(C)NC(=O)C1(Cc2ccccc2-c2cncnc2)CCCNC1 (configuration not stated),Percent Effect,"30.3 µM, […]",16.97%
Cc1ccc(-c2ccccc2CC2(C(=O)NC(C)C)CCCNC2)cc1 (configuration not stated),Percent Effect,"30.3 µM, […]",53.92%
CC(C)NC(=O)C1(Cc2ccccc2-c2ccccc2)CCCNC1 (configuration not stated),Percent Effect,"30.3 µM, […]",40.16%
CC(C)(C)C(O)CN1CCN(C(=O)c2cccc3ncccc23)CC1 (configuration not stated),Percent Effect,"30 µM, 30.03 µM",14.67%
Cc1cc(NCc2cn(C)nc2-c2cccnc2)n(C)n1,Percent Effect,"30.3 µM, […]",-18.07%
O=C1NCCCc2[nH]c(-c3nc(C4CC4)no3)nc21,Percent Effect,"30.3 µM, […]",0.06758%
Oc1cc(CCC2CCCCN2)cc(-c2cccnc2)c1 (configuration not stated),Percent Effect,"30.3 µM, […]",51.21%
Oc1cc(CCC2CCCCN2)cc(-c2ccncc2)c1 (configuration not stated),Percent Effect,"30 µM, 30.03 µM",12.39%
Nc1ccc(-c2cc(O)cc(CCC3CCCCN3)c2)cn1 (configuration not stated),Percent Effect,"30.3 µM, […]",30.15%
CC[C@@H](C)[C@H](NC(=O)NC1CCS(=O)(=O)C1)C(=O)NCc1ccncc1 (some centres not stated),Percent Effect,"30.3 µM, […]",-5.4%
CNC(=O)CN(C)S(=O)(=O)c1c(Br)cc2[nH]c(=O)oc2c1Cl,Percent Effect,"30.3 µM, […]",30.57%
CCNC(=O)CN(CC)S(=O)(=O)c1c(Br)cc2[nH]c(=O)oc2c1Cl,Percent Effect,"30.3 µM, […]",26.48%
COC(=O)C(C)CN(C)S(=O)(=O)c1c(Br)cc2[nH]c(=O)oc2c1Cl (configuration not stated),Percent Effect,"30.3 µM, […]",53.15%
COc1cc(OC)c(-c2nc3c([nH]2)c(C2CC2)nn3C)cc1OC,Percent Effect,"30.3 µM, […]",40.91%
CC(C)c1ncncc1C(=O)NCCN1CCOCC1,Percent Effect,"30.3 µM, […]",-51.02%
Cc1ccc(CC(=O)Nc2cc(C(C)C)n[nH]2)cn1,Percent Effect,30 µM,62.25%
CC(C)c1cc(NC(=O)c2ccc(C(=O)NC(C)(C)C)cc2)[nH]n1,Percent Effect,"30 µM, 30.03 µM",58.67%
CC(C)c1cc(NC(=O)c2ccc([S+]([O-])C(C)C)cc2)[nH]n1 (configuration not stated),Percent Effect,30 µM,33.29%
CC(C)c1cc(NC(=O)c2cccnc2)[nH]n1,Percent Effect,30 µM,2.786%
Cc1ccc(C(=O)Nc2cc(C(C)C)n[nH]2)cn1,Percent Effect,"30 µM, 30.03 µM",-3.681%
CC(C)c1cc(NC(=O)c2ccncc2)[nH]n1,Percent Effect,30 µM,-9.457%
CC(=O)N1CCC(NC(=O)Cc2nc3nc(C)cc(C)n3n2)CC1,Percent Effect,"30.3 µM, […]",9.867%
O=C(c1ccc(CN2CCCCC2)cc1)N1Cc2cnn(CCO)c2C1,Percent Effect,"30.3 µM, […]",4.685%
COCCNC(=O)Nc1ccc(-c2nc(C(C)C)no2)cc1,Percent Effect,"30.3 µM, […]",-5.463%
COc1c(C2CCCN2c2ncnc3c2CCC3)c(C)nn1C (configuration not stated),Percent Effect,"30.3 µM, […]",55.59%
Cc1nn(C)c(C)c1C1CCCN1c1ncnc2c1CCC2 (configuration not stated),Percent Effect,"30.3 µM, […]",30.84%
Cc1nn(C)c(Cl)c1C1CCCN1c1ncnc2c1CCC2 (configuration not stated),Percent Effect,"30.3 µM, […]",-27.23%
O=C(CN1CCSCC1c1ccccc1)N1CCCC1 (configuration not stated),Percent Effect,"30.3 µM, […]",-14.01%
O=c1ccc(-c2cccs2)nn1CN1CCCCCC1,Percent Effect,"30 µM, 30.03 µM",13.2%
Cc1cc(N2CCC(O)(CN(C)C)C2)c2cc3c(cc2n1)OCO3 (configuration not stated),Percent Effect,"30.3 µM, […]",-1.24%
Cn1cc2c(n1)C(COCC1CC1)CN(Cc1ccsc1)C2 (configuration not stated),Percent Effect,"30.3 µM, […]",-18.37%
COc1ccc(CN2Cc3cn(C)nc3C(COCC3CC3)C2)cc1 (configuration not stated),Percent Effect,"30.3 µM, […]",16.82%
Cn1cc(CN2Cc3cn(C)nc3C(COCC3CC3)C2)cn1 (configuration not stated),Percent Effect,"30.3 µM, […]",53.65%
CCN(CC1CCOC1)C(=O)Nc1ccc(N2CCCC2)nc1 (configuration not stated),Percent Effect,"30 µM, 30.03 µM",21.14%
COCCN(Cc1cnn(C)c1)C(=O)C1CCCN(C2CCOCC2)C1 (configuration not stated),Percent Effect,"30.3 µM, […]",2.022%
CC(C)c1nnc2n1CCN(C(=O)CN1Cc3ccccc3C1=O)C2,Percent Effect,"30 µM, 30.03 µM",-6.489%
CC(CC(=O)Nc1ccc(C(=O)N(C)C)c(Cl)c1)n1cccc1 (configuration not stated),Percent Effect,"30.3 µM, […]",51.53%
CC(C)CNC(=O)c1ccc(NC(=O)NC(C)C)cc1Cl,Percent Effect,"30.3 µM, […]",-0.4257%
COc1cccc(NC(=O)CNc2ccc(C(=O)N(C)C)c(Cl)c2)c1,Percent Effect,"30.3 µM, […]",28.32%
CCCN1CCCCC1C(=O)Nc1ccc(-c2nnc[nH]2)cc1 (configuration not stated),Percent Effect,"30.3 µM, […]",6.317%
CC(C)N(CC(=O)Nc1ccc(Br)cc1Cl)Cc1cccnc1,Percent Effect,"30.3 µM, […]",0.9398%
Cc1ccnc(CNC(=O)C2CC(=O)N(CCN(C)C)C2)c1 (configuration not stated),Percent Effect,"30.3 µM, […]",7.855%
CNc1nccc(C2CCCCN2Cc2cnn3cccnc23)n1 (configuration not stated),Percent Effect,"30.3 µM, […]",53.78%
CN(C)c1nccc(C2CCCCN2Cc2cnn3cccnc23)n1 (configuration not stated),Percent Effect,"30.3 µM, […]",15.49%
c1cnc2c(CN3CCCCC3c3ccncn3)cnn2c1 (configuration not stated),Percent Effect,"30.3 µM, […]",9.705%
Cc1csc2c(=O)n(CCN3CCC(c4ccccc4)CC3)cnc12,Percent Effect,"30.3 µM, […]",-32.46%
Cc1nccn1CCCN1CCCC(c2nccn2CC2CCC2)C1 (configuration not stated),Percent Effect,"30.3 µM, […]",28.26%
Cc1nccn1CCCN1CCCC(c2nccn2C)C1 (configuration not stated),Percent Effect,"30.3 µM, […]",28.64%

# From ChEMBL document CHEMBL3988442, “University of Dundee, Small-Polar-MMV Screening Library” (2021)
